VACV mCherry inh = inhibitors of vaccinia virus infection (mCherry reporter signal). Vaccinia virus mCherry reporter infection, fluorescence. Potency, µM (highest dose often 36.5 µM), usual class: inhibitors. 0.63% of 310,000 active. AID 720579; calls by dose curve; tested in A549 cells; further: nearly all actives have a fitted effect of over 35% in size
Pf growth 96h = P. falciparum growth inhibition at 96 hour, primary screen for plastid delayed-death inhibitors; P. falciparum luciferase reporter growth, 96 h; 6.9% of 320,000 active; Potency, µM (series often up to 28.7 µM), most hits filed as inhibitors
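Readout is luminescence from an integrated firefly luciferase in P. falciparum. Red cells, 2% hematocrit and 0.05% parasitemia final, were cultured with compound through two parasite generations (96 hours) at 37 C, 5% CO2.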
HCV inhibitor = HCV inhibition. Huh7.5.1 HCVcc-Cre infection, luciferase reporter, 44 h. Potency, µM (highest dose often 41.8 µM), actives largely listed as inhibitors. 3.4% of 340,000 active
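1,000 cells/well; 4 h culture; + compound; + HCVcc-Cre (~0.5 moi); 44 h; luciferase substrate, RT 15 min; read 15 sec.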
NS1 function inh = inhibitors of influenza NS1 protein function; Potency, µM (series often up to 46.1 µM); 0.4% of 270,000 active; AID 2326; calls by dose curve; further: actives are rising curves; nearly all actives have a fitted effect of over 50% in size
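Growth recovery, yeast-based: influenza A NS1 expressed in S. cerevisiae causes slow growth, and suppressors are detected by OD600. The parent strain without NS1 is used as positive control.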
Vaccinia Venus = vaccinia inhibition (Venus reporter) | Vaccinia virus Venus reporter expression, fluorescence | 0.46% of 330,000 active | Potency, µM (series often up to 36.5 µM), hits mostly inhibitors | AID 720580; calls by dose curve; tested in A549 cells; further: nearly all actives have a fitted effect of over 30% in size
Pf growth 48h = P. falciparum growth inhibition at 48 hours (one generation). Potency, µM (doses to about 28.7 µM), actives largely listed as inhibitors. 5.9% of 310,000 active. P. falciparum luciferase growth in erythrocytes, 48 h
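Cell-based growth assay: transgenic P. falciparum expressing firefly luciferase, cultured in red cells within RPMI 1640 containing 0.5% w/v Albumax, 24 mM bicarbonate and gentamycin. A drop in luciferase activity indicates inhibition.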
Each line names hits and unclear results; the compound was inactive in the other large screens. Shown are actives, neighbours in structure and some others; about 11% of the full set was active somewhere. Unless noted, the call rests on the fitted dose curve; in most records, active means well fitted inhibition curve with a large enough effect; inconclusive means small, poorly fitted or top-dose-only effect, or another doubt; inactive means no such curve, though single readings can be large or run the other way.

CCOc1ccc2oc(C(=O)N3CC(C)OC(C)C3)c(C)c2c1 (configuration not stated)	Pf growth 96h 7.38µM, Pf growth 48h inconclusive
OC1CC2CC[C@H](C1)N2CCCN1c2ccccc2Sc2ccc(Cl)cc21 (some centres not stated)	none (no result: VACV mCherry inh, Pf growth 96h, HCV inhibitor, Vaccinia Venus, Pf growth 48h)
Cc1ccc2c(c1)c1c(n2CC(O)CN2CCCCCC2)CCCC1 (configuration not stated)	HCV inhibitor 10µM, Pf growth 48h 8.3µM
C#CCOCCOCCOCCNc1nc(N2CCOCC2)nc(N2CCN(C(=O)CCCCCCCCCCNC(=O)[C@@H](CCC(=O)O)n3cc(CCCCCN)nn3)CC2)n1	Pf growth 96h inconclusive, Pf growth 48h 15µM (no result: NS1 function inh)
CC1(C)C(=O)CC[C@@]2(C)[C@H]1CC[C@@]1(C)CC3=C(CC[C@@H]12)[C@@]1(C)CCC(=O)C(C)(C)[C@@H]1CC3	Pf growth 96h inconclusive, Pf growth 48h 12µM (no result: VACV mCherry inh, NS1 function inh, Vaccinia Venus)
CN(c1ccc(F)cc1)S(=O)(=O)c1ccc(Cl)c(C(=O)NCC2(N3CCOCC3)CCCCC2)c1	VACV mCherry inh inconclusive, HCV inhibitor 11.2µM (no result: Pf growth 96h, NS1 function inh, Pf growth 48h)
CCCCN(C(=O)C1=CC=CN2CCS(=O)(=O)N=C12)c1ccccc1	Pf growth 48h inconclusive (no result: NS1 function inh)
COC(=O)C1CCN(C(=O)COC(=O)c2cc(-c3ccccc3)nc3ccc(OC)cc23)CC1	Pf growth 96h inconclusive, Pf growth 48h 13µM (no result: VACV mCherry inh, NS1 function inh, Vaccinia Venus)
O=C(NCc1ccc(Cl)cc1)C(=O)c1cn(CC(=O)N2CCOCC2)c2ccccc12	Pf growth 96h 13.1µM (no result: VACV mCherry inh, Vaccinia Venus)
Cc1ncc2c(c1CNS(=O)(=O)N(C)C)CCN(C(=O)/C=C/c1cccc(F)c1)C2	none (no result: Pf growth 96h, HCV inhibitor, NS1 function inh, Pf growth 48h)
C=CCNC(=O)N1CCC(n2nccc2NC(=O)CCc2ccccc2)CC1	Pf growth 96h inconclusive (no result: VACV mCherry inh, Vaccinia Venus)
Brc1ccc(-c2ccc(/C=N/Nc3nncc(-c4ccccc4)n3)o2)cc1	none (no result: Pf growth 48h)
COc1ccc(Cl)cc1NS(=O)(=O)c1cccc(C(=O)NCC2(N(C)C)CCCCC2)c1	VACV mCherry inh inconclusive, Pf growth 96h 14.7µM, HCV inhibitor inconclusive, Pf growth 48h inconclusive
CCOC(=O)N1CCN(CC(=O)N2c3ccccc3CCc3ccccc32)CC1	Pf growth 96h inconclusive (no result: VACV mCherry inh, NS1 function inh, Vaccinia Venus)
Cc1ccc(/C=N/NC(=O)c2ccco2)cc1	none
Cc1ccccc1NS(=O)(=O)c1ccc(C(=O)NCC(c2ccco2)N(C)C)cc1 (configuration not stated)	Pf growth 48h inconclusive (no result: NS1 function inh)
C[C@H]1O[C@@H](OC2CC[C@]3(C=O)[C@H]4CC[C@]5(C)[C@@H](C6=CC(=O)OC6)CC[C@]5(O)[C@@H]4CC[C@]3(O)C2)CC2OC(C)(C)OC21 (some centres not stated)	VACV mCherry inh inconclusive, Pf growth 96h inconclusive, HCV inhibitor 1µM, Vaccinia Venus 0.28µM (no result: Pf growth 48h)
CCOc1ccc2oc(C(=O)O)c(C)c2c1	none
CCN(CC)C(=O)c1ccc(-c2nnc(Nc3ccc(O)cc3)c3ccccc23)cc1	Pf growth 48h inconclusive (no result: VACV mCherry inh, Vaccinia Venus)
Cc1ccc2nc(-c3ccccc3)cc(C(=O)N3CCc4ccccc4C3)c2c1	Pf growth 96h 12µM, HCV inhibitor inconclusive, Pf growth 48h 9.3µM (no result: VACV mCherry inh, Vaccinia Venus)
Cc1cc(N2CCN(C(=O)c3ccco3)CC2)c2ccccc2n1	none (no result: VACV mCherry inh, Vaccinia Venus)
CCC1=C(OC(=O)N(CC)CC)N2C(=O)OC(=NCCc3c[nH]c4ccccc34)[C@]2(C)[C@H]2C1=CC[C@H]1C(=O)NC(=O)[C@H]12	Pf growth 96h inconclusive, Vaccinia Venus inconclusive, Pf growth 48h 12µM
CC(C)c1ccc2oc(-c3ccc(NC(=O)c4ncn[nH]4)cc3)nc2c1	Pf growth 96h 1.7µM, Pf growth 48h inconclusive
COCCN(C(=O)COC(=O)C12CC3CC(CC(Cl)(C3)C1)C2)c1c(N)n(Cc2ccccc2)c(=O)[nH]c1=O	Pf growth 96h inconclusive, Pf growth 48h 12µM (no result: NS1 function inh)
N#CC(C#N)=C1NC2(CCCC2)Cc2ccccc21	Pf growth 96h 3.3µM, Pf growth 48h inconclusive
Cn1cccc1Cc1nnc(SCC(=O)N2CCCc3ccccc32)n1-c1ccc(F)cc1	Pf growth 96h 8.3µM, Pf growth 48h inconclusive
CCOC(=O)N1CCN(C(=O)CCS(=O)(=O)c2ccc3c(c2)CC(C)N3C(=O)CC)CC1 (configuration not stated)	Pf growth 96h 15µM (no result: VACV mCherry inh, Vaccinia Venus)

Assay outcomes as filed in PubChem.
